For 90 compounds, inhibition results are on record in PubChem BioAssay AID588689 (Southern Research Specialized Biocontainment Screening …, 2011).

The term inhibition denotes the relative decrease from the control value, in per cent.

The campaign covered roughly 340,000 compounds. About 1,000 (0.29%) were called active. Cut-off read from the data, not from the text of the source: inconclusive = inhibition above about 29% without an active follow-up result; inactive = below that. Only a sample is shown. Entries with a potency or affinity are not part of this list.

This assay addresses Genome polyprotein (Dengue virus type 2 (strain 16681-PDK53)) (UniProt P29991). The assay can be described thus: flavivirus cap methylation enzyme inhibition – biochemical, confirmation dose response, primary screen (AID 588689). The following applies: Dengue-2 NS5 methyltransferase capping enzyme assay, at 25 µM, stronger effect = higher value.
The mark [1] stands for this setting: measured here: pilot screen replicate inhibition.

On to `N=C1c2ccccc2CN1NC(=O)CC12CC3CC(CC(C3)C1)C2`, for which the inhibition is -6.39% (inactive).

As to `COc1ccc(NCc2nnc(SCC#N)n2-c2ccccc2OC)cc1`, the inhibition is 4.71% (inactive).

Regarding `O=C(COC(=O)COc1ccccc1)NC12CC3CC(CC(C3)C1)C2`, the inhibition is 3.65% (inactive).

For the compound `CC1=CC(C)(C)N(C(=O)CN2C(=O)CCC2=O)c2ccccc21`, the inhibition was 4.64% (inactive).

As to `C/C(=N\OCC(=O)Nc1cc(C)cc(C)c1)c1ccc2c(c1)OCCO2`, the inhibition is -2.91% (inactive).

For the compound `O=C1COC(c2ccccc2O)=NN1CCCl`, the inhibition is 4.57% (inactive).

As to `O=C(CN1C(=O)NC2(CCCC2)C1=O)OCCOc1ccc(Br)cc1`, the inhibition is -1.44% (inactive).

As to `CCOC(=O)[C@H](C)N1[C@H](C)[C@H](c2ccccc2)Oc2ccc(Cl)cc2S1(=O)=O`, the inhibition is -5.21% (inactive).

For the compound `Cc1ccc2cc(C=O)c(N(C)C)nc2c1`, the inhibition is 1.3% (inactive).

In the case of `Cc1ccc2cc(C=O)c(Cl)nc2c1`, the inhibition is -3.88% (inactive).

For the compound `COc1ccc(C(=O)NC2CCCCCCC2)cc1OC`, the inhibition was -1.55% (inactive).

`CCN=c1scc(C)n1/N=C/c1cc(Br)c(O)c(Br)c1`: the inhibition was 9.36% (inactive).

In the case of `CCN=c1scc(-c2ccco2)n1/N=C/c1ccc(O)cc1`, the inhibition was 4.53% (inactive).

For the compound `CN=c1scc(C)n1/N=C/c1ccc(O)cc1O`, the inhibition is 2.07% (inactive).

Regarding `CC(C)N=c1scc(-c2cccs2)n1/N=C/c1ccc(O)c(O)c1O`, the inhibition was 16.7% (inactive).

For `CCN=c1scc(C)n1/N=C/c1ccsc1`, the inhibition is 2.4% (inactive).

With `CN=c1scc(-c2ccco2)n1/N=C/c1ccc(O)c(O)c1`, the inhibition was -2.15% (inactive).

Consider `CN=c1scc(-c2cccs2)n1/N=C/c1ccccc1O`, for which the inhibition was -0.73% (inactive).

As for `CN=c1scc(-c2ccccc2F)n1/N=C/c1ccc(O)c(O)c1O`, the inhibition was 26.9% (inactive).

For `COc1ccc(S(=O)(=O)NCCCN2CCCC2=O)cc1OC`, the inhibition was -6.1% (inactive).

Take `CC(C)(C)[C@@H]1C=C(C(=O)O)[C@H](c2ccc(Cl)cc2)N1S(=O)(=O)c1ccccc1`: the inhibition was -3.97% (inactive). Further, the inhibition under setting [1] is -4.61%.

Consider `Cn1c(SCC(=O)Nc2ccccc2)nc2c([nH]c3ccccc32)c1=O`, for which the inhibition is -11.1% (inactive).

Regarding `Nc1ccn([C@@H]2O[C@H](CNC(=O)[C@@H](Cc3cccnc3)NC=O)[C@@H](O)[C@H]2O)c(=O)n1`, the inhibition is -7.38% (inactive).

As to `Cc1cc2nc(C)c3c(n2n1)CCC3`, the inhibition is -6.57% (inactive).

Turning to `Nn1c(COc2ccccc2F)nnc1SCC(=O)NC1CCCC1`, the inhibition was -8.38% (inactive).

Consider `O=C1c2ccccc2NC(c2ccc(-c3ccc(F)cc3)o2)N1O` (centres undefined), for which the inhibition was 13.4% (inactive).

For `CC1=NN(c2ccc(C)cc2)C(=O)/C1=C/c1ccc(-c2cc([N+](=O)[O-])ccc2O)o1`, the inhibition is 21.8% (inactive).

With `O=C(O)c1ccccc1-c1ccc(/C=C2\SC(=O)N(c3ccccc3)C2=O)o1`, the inhibition is 25.1% (inactive).

For the compound `CN1C(=O)/C(=C/c2ccc(-c3ccccc3[N+](=O)[O-])o2)SC1=Nc1ccc(Cl)c(C(=O)O)c1`, the inhibition is 24.5% (inactive).

For the compound `CCCOC(=O)c1cc(-c2ccc(/C=C3/C(=O)N(C)C(=O)C(C#N)=C3C)o2)ccc1Cl`, the inhibition is -12.3% (inactive). Also, the inhibition under setting [1] is -8.18%.

For `CC1=NN(c2ccc(Cl)c(C(=O)O)c2)C(=O)C1`, the inhibition is 10.9% (inactive).

For `CCOC(=O)c1cc(-c2ccc(/C=N\n3cnnc3)o2)ccc1Cl`, the inhibition was -3.91% (inactive).

As to `Cc1c(C(=O)O)cccc1-c1ccc(/C=C2/NC(=O)N(c3ccccc3)C2=O)o1`, the inhibition was -1.55% (inactive).

As to `Cc1ccc(CN2C(=O)N/C(=C/c3ccc(-c4ccc(C(=O)O)cc4)o3)C2=O)cc1`, the inhibition was 14.9% (inactive).

Turning to `O=C(Nc1ccccc1N1CCCCC1)c1cc(S(=O)(=O)N2CCOCC2)ccc1Cl`, the inhibition is -0.73% (inactive).

For the compound `C#CC[N+](C)(C)CC#Cc1ccccc1`, the inhibition is -1.48% (inactive).

`O=C1CC(c2ccccc2)CC(O)=C1C=NCc1ccc(Cl)c(Cl)c1` (centres undefined): the inhibition was 3.34% (inactive).

Turning to `CC1(C)CC(=O)C(C(N)=NC(=O)c2ccccc2)=C(O)C1`, the inhibition is 0% (inactive).

Turning to `CC(=O)c1c(C)[nH]c(C(=O)OCC(=O)N2CCc3ccccc32)c1C`, the inhibition was -4.77% (inactive).

Turning to `CCCCc1cc(=O)oc2cc(OCC(=O)N3CCc4ccccc43)ccc12`, the inhibition is -4.8% (inactive).

On to `CCc1ccc(N2C(=O)CC(Cn3nc(C)cc3C)C2=O)cc1` (centres undefined), for which the inhibition is -5.48% (inactive).

In the case of `CN(C)S(=O)(=O)c1cccc(NC(=O)/C=C/c2ccc(S(=O)(=O)N3CCOCC3)cc2)c1`, the inhibition was -0.74% (inactive).

Take `CCOC(=O)c1ccc(N2N=C(C)/C(=C/C=C/c3ccco3)C2=O)cc1`: the inhibition is 10.2% (inactive).

`CC1=NN(c2ccc(C(=O)O)cc2)C(=O)/C1=C/c1ccc(-c2ccccc2F)o1`: the inhibition is 51.9% (inactive).

Take `CC1=NN(c2cccc(C(=O)O)c2)C(=O)/C1=C\C=C\c1ccco1`: the inhibition was 19.1% (inactive).

Turning to `COC(=O)c1ccccc1-c1ccc(/C=C2\C(=O)N(c3ccccc3)N=C2c2ccccc2)o1`, the inhibition is 1.6% (inactive).

For `O=C(c1ccccc1[N+](=O)[O-])N1CCCC(C(=O)N2CCCCCC2)C1` (centres undefined), the inhibition is 0% (inactive).

As to `CCCSc1nnc(NC(=O)c2nc(SC)ncc2Cl)s1`, the inhibition is 0% (inactive).

Regarding `CCc1ccc(NC(=O)c2nc(S(=O)(=O)Cc3ccccc3)ncc2Cl)cc1`, the inhibition is -51.9% (inactive).

For the compound `O=C(Nc1ccc(F)cc1)c1nc(S(=O)(=O)Cc2ccccc2)ncc1Cl`, the inhibition is -51.9% (inactive).

Regarding `C=CCSc1nnc(NC(=O)c2nc(SCC)ncc2Cl)s1`, the inhibition was -6.43% (inactive).

Take `COc1ccc([N+](=O)[O-])cc1NC(=O)CCN1CCOCC1`: the inhibition is -1.96% (inactive).

Turning to `COc1ccc(N(CC(=O)N/N=C/c2ccc(-c3ccc([N+](=O)[O-])cc3)o2)S(=O)(=O)c2ccc(C)cc2)cc1Cl`, the inhibition is -4.14% (inactive).

With `O=C(c1ccc(N2C(=O)c3ccccc3C2=O)cc1)N1CCN(S(=O)(=O)c2ccccc2F)CC1`, the inhibition was -0.55% (inactive).

`O=C(CCC(=O)Nc1cccc(Cl)c1)N/N=C/c1cc([N+](=O)[O-])ccc1O`: the inhibition is -2.94% (inactive).

As to `CN1CCCC(OC(=O)c2ccc(C(C)(C)C)cc2)C1` (centres undefined), the inhibition was -4.27% (inactive).

Regarding `CCOC(=O)C1C(=O)CC(C)(O)C(C(=O)OCC)C1c1cccc(OC)c1` (centres undefined), the inhibition was -3.38% (inactive).

Take `CCNCc1cc(OCC)c(OCC(=O)NCCc2ccccc2)cc1Cl`: the inhibition is -2.77% (inactive).

As to `CCCn1c(N)c(C(=O)CSc2nc3ncc(Cl)cc3[nH]2)c(=O)[nH]c1=O`, the inhibition was -2.94% (inactive).

As for `Cc1ccc(S(=O)(=O)N2[C@@H](c3ccccc3)C(C(=O)O)=CC[C@H]2c2cccc(Cl)c2)cc1`, the inhibition was -2.4% (inactive).

As to `Cc1ccc(S(=O)(=O)N2[C@@H](c3ccccc3)C(C(=O)O)=CC[C@H]2c2ccc(C(C)C)cc2)cc1`, the inhibition is 21.6% (inactive).

Consider `Cc1ccc([C@H]2C(C(=O)O)=CC[C@@H](c3cccc(Cl)c3)N2S(=O)(=O)c2ccc(C)cc2)cc1`, for which the inhibition was 16.6% (inactive). The inhibition under setting [1] came to 2.77%.

On to `Cc1ccc(S(=O)(=O)N2[C@@H](c3ccc(Cl)cc3)C(C(=O)O)=CC[C@H]2c2cccc(Cl)c2)cc1`, for which the inhibition was 22.7% (inactive).

As to `COc1ccc([C@@H]2CC=C(C(=O)O)[C@H](c3cccc(Cl)c3)N2S(=O)(=O)c2ccc(Cl)cc2)cc1`, the inhibition was 16% (inactive).

`Cc1ccc(S(=O)(=O)N2[C@@H](c3cccc(Cl)c3)C(C(=O)O)=CC[C@H]2c2cccc(C)c2)cc1`: the inhibition was 20.8% (inactive).

For `Cc1ccc(S(=O)(=O)N2[C@@H](c3ccc(Cl)cc3)C(C(=O)O)=CC[C@H]2c2ccc(C(C)C)cc2)cc1`, the inhibition was 25.9% (inactive).

On to `Cc1ccc(S(=O)(=O)N2[C@@H](c3cccc(Cl)c3)C(C(=O)O)=CC[C@H]2c2ccc(Cl)cc2)cc1`, for which the inhibition was 20.7% (inactive).

As for `O=C(NCCCN1CCCC1=O)c1cccc(N2CCCC2=O)c1`, the inhibition is -1.47% (inactive).

Take `CN(C)S(=O)(=O)c1ccc(C(=O)OCC(=O)c2ccc(OC(F)F)cc2OC(F)F)cc1`: the inhibition is 2.08% (inactive).

Regarding `CCCN1CCN(C(=O)c2ccc(CS(=O)c3ccc(F)cc3)o2)CC1` (centres undefined), the inhibition was -6.18% (inactive).

Turning to `O=S(=O)(NCc1cccc(C(F)(F)F)c1)NCc1ccccc1F`, the inhibition is -7.25% (inactive).

As for `CCn1c(SCc2nc3ccccc3c(=O)[nH]2)nnc1-c1ccncc1`, the inhibition is 3.13% (inactive). Further, the inhibition under setting [1] was -0.31%.

For the compound `CCCCn1c(N)c(N(CCOC)C(=O)CCc2ccc(OC)cc2)c(=O)[nH]c1=O`, the inhibition was -2.18% (inactive).

Take `Cc1ccc(Cc2nc(-c3ccncc3)no2)cc1`: the inhibition is -1.78% (inactive).

For `CN(C)Cc1cc(O)c(CN(C)C)cc1O`, the inhibition is 24.7% (inactive).

For `CCN(CC)Cc1cc(C(C)=O)ccc1O`, the inhibition was -1.36% (inactive).

For `Nc1nc(N)c(N=Nc2ccc(C(=O)O)cc2)c(N)n1`, the inhibition is 0.65% (inactive).

With `COc1ccc(N=Nc2ccc(N)nc2N)cc1`, the inhibition is 1.3% (inactive).

For `COc1cc2cc(CCCOC(=O)c3ccc(Br)cc3)oc(=O)c2cc1OC`, the inhibition is 8.18% (inactive).

In the case of `COc1cc(C(CC(=O)Nc2ccc(C)cn2)N2Cc3ccccc3C2=O)cc(OC)c1OC` (centres undefined), the inhibition was -5.88% (inactive).

Regarding `Cc1ccc(C(=O)C(C)OC(=O)C2CCN(c3ccc(C(F)(F)F)cn3)CC2)cc1` (centres undefined), the inhibition is -0.72% (inactive).

Regarding `CNC(=O)C1CC(=O)N(CCc2ccc(C)cc2)C1` (centres undefined), the inhibition is -3.31% (inactive).

For `Cc1noc(C(=O)Nc2ccccc2C(F)(F)F)c1Cl`, the inhibition was -9.68% (inactive).

As for `O=C1/C(=C/c2ccc(O)c(O)c2)SC(=S)N1Nc1ccccc1`, the inhibition was -21.8% (inactive).

For `O=C(O)c1ccc(/C=C2\SC(=S)N(NC(=O)c3ccccc3)C2=O)cc1`, the inhibition is 8.49% (inactive).

Take `O=C(Cc1ccccc1)NN1C(=O)/C(=C/c2ccc(C(=O)O)cc2)SC1=S`: the inhibition was 27% (inactive).

As for `COc1ccc(/C=C2/SC(=S)N(n3c(C)ccc3C)C2=O)cc1`, the inhibition is -3.19% (inactive).

As for `Cc1ccc(S(=O)(=O)NN2C(=O)/C(=C\c3ccc(Cl)cc3)SC2=S)cc1`, the inhibition was -1.66% (inactive).

`COc1ccc(/C=C2/SC(=S)N(NS(=O)(=O)c3ccccc3)C2=O)cc1`: the inhibition was 21.2% (inactive).

On to `CC(=O)NN1C(=O)/C(=C\c2ccc(C)cc2)SC1=S`, for which the inhibition was -6.43% (inactive).
